Results on 30 molecules are retold here after PubChem BioAssay.

Molecules are shown by their SMILES. Potency and affinity values are given separately. Calls of active or inactive are those of the source. Where a call stands in place of a potency, no number is given. No cut-off is given here; in the data, nearly all actives have IC50 up to about 0.91 µM.

Sequence of Calcium-dependent protein kinase 4 (Plasmodium falciparum (isolate 3D7)) (Q8IBS5 whole entry, looked up): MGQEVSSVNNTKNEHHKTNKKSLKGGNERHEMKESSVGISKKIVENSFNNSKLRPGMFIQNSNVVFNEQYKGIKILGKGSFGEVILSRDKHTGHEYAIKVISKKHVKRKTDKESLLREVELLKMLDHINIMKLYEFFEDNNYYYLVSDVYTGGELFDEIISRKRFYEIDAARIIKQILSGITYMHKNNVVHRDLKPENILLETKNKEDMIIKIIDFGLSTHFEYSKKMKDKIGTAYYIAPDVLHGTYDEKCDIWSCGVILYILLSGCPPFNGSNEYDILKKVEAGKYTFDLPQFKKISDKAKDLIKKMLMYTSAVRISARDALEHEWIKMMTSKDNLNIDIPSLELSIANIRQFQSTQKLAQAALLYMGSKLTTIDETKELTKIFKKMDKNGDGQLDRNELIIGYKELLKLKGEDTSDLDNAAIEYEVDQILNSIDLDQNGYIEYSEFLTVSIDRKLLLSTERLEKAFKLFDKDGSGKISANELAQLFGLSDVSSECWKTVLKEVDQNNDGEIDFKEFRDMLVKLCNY

This assay concerns the target Calcium-dependent protein kinase 4 (Plasmodium falciparum (isolate 3D7)) (UniProt Q8IBS5). The assay can be described thus: PfCDPK4 kinase inhibitors, biochemical, TCAMS library (AID 1159588). To be noted: recombinant PfCDPK4, Kinase-Glo ATP depletion luminescence. On the technique in general: In Kinase-Glo more light means more ATP remaining.
As for `Cc1ccc(Nc2c3ccccc3nc3ccc(C)cc23)cc1`, the result was inactive.

For `CCNC(=O)Nc1ccc(N(C)c2ccnc(Nc3ccc(CS(C)(=O)=O)cc3)n2)cc1`, the outcome was inactive.

With `O=C(O)c1ccc(-c2cnc3ccc(NC4CCC(O)CC4)nn23)cc1` (stereo not given), the result was inactive.

As to `CCN(CC)CCCC(C)Nc1nc(C=Cc2ccc(Br)cc2)nc2cc(Cl)ccc12` (stereo not given), the outcome was inactive.

Consider `COc1ccc(NC(=O)c2ccc(-c3cccc(OCc4ccccc4)c3)cc2)cc1N1CCN(C)CC1`, for which the outcome was inactive.

As for `CN(C)CC(O)COc1ccc(Nc2ncc([N+](=O)[O-])c(Nc3ccccc3O)n2)cc1` (stereo not given), the outcome was inactive.

For `CCc1cc2c3c(N)nc(N)nc3ccc2n1C(C)(C)C`, the result was inactive.

As to `CC(Sc1n[nH]c(-c2ccccc2Br)n1)C(=O)Nc1ccc(F)cc1` (stereo not given), the result was inactive.

For `O=c1c2cccnc2sn1-c1ccccc1`, the result was inactive.

Consider `O=C(CN1C(=O)CC1S(=O)(=O)Cc1ccco1)NCCCCCCc1ccc(F)cc1` (stereo not given), for which the outcome was inactive.

Consider `Cc1ccc(Nc2nc3cc(Nc4ccnc(Nc5cccc(CS(C)(=O)=O)c5)n4)ccc3o2)cc1`, for which the outcome was inactive.

`C[C@H]1CN(Cc2ccc(-c3cccc(CNC(=O)c4cccc(C(=O)c5ccc(Cl)c(Cl)c5)c4)c3)s2)CCN1`: the outcome was inactive.

In the case of `COc1cc2c(cc1C(F)(F)F)N(C(=O)Nc1ccc(Br)cn1)CC2`, the result was inactive.

For the molecule `Brc1ccsc1-c1nc(NC2CCN(Cc3ccccc3)CC2)no1`, the outcome was inactive.

Consider `Clc1ccc(C=NNc2ccnc3cc(Cl)ccc23)cc1`, for which the result was inactive.

`Cc1cccc(Cn2ccc3c(N)nc(N)nc32)c1`: the result was inactive.

With `Cc1nc(Nc2ccc(F)cc2)nc(N2CCc3ccccc3[C@@H]2C)c1C`, the result was inactive.

For `Fc1ccccc1C=NNc1ccnc2cc(Cl)ccc12`, the outcome was inactive.

With `c1ccc2c3c([nH]c2c1)C(c1ccc2c(c1)CCO2)N(c1ncnc(N2CCN(CCCN4CCOCC4)CC2)n1)CC3` (stereo not given), the outcome was inactive.

As for `COc1c(C2CCN(CCCCNC(=O)C=Cc3ccccc3C(F)(F)F)CC2)ccc2c1CCCC2`, the outcome was inactive.

As for `Clc1cccc(C=NNc2ccnc3cc(Cl)ccc23)c1`, the result was inactive.

`C[C@@H]1CN(c2ccc3[nH]cc(Sc4ccc(-c5cccs5)cc4)c3c2)C[C@H](C)N1`: the result was inactive.

As to `O=[N+]([O-])c1ccc(-n2nc(-c3cccnc3)n(Cc3ccco3)c2=S)c(Cl)c1`, the outcome was inactive.

Regarding `CC(C)CN1C(=O)C(c2ccc(F)c(F)c2)=C(O)C1c1ccccc1` (stereo not given), the result was inactive.

In the case of `Cc1ccc(Cn2ccc3c4c(N)nc(N)nc4ccc32)cc1`, the result was inactive.

Consider `Cc1ccc(-n2c(C)cc(C(=O)CN3C(=O)NC(Cc4ccccc4)C3=O)c2C)cc1` (stereo not given), for which the result was inactive.

Consider `Cc1csc2nc(C(C)c3ccc(NC(=O)c4cccs4)cc3)oc(=O)c12` (stereo not given), for which the result was inactive.

Regarding `Cc1nc2ccccc2n1C1C[C@H]2CC[C@@H](C1)N2CCC1(c2ccccc2)CCN(C(=O)Nc2ccc(C(F)(F)F)cc2)CC1` (stereo not given in full), the result was inactive.

For the molecule `COc1cc(Cc2cnc(N)nc2N)ccc1OCc1csc(-c2ccc(Cl)cc2)n1`, the result was inactive.

Consider `Cc1ccccc1Cn1ccc2c3c(N)nc(N)nc3ccc21`, for which the outcome was inactive.
